Screening results (PubChem)
HepG2 viability = HepG2 cytotoxicity, counter-screen for TGF-b inhibitors | HepG2 CAGA-GFP viability, ATP luminescence, 18 h | Potency, µM (titrated, usually from 46.1 µM), usual class: cytotoxic | 410,000 compounds, 0.76% hits | AID 588856
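HepG2 CAGA-GFP cells (1000/well, DMEM with 1% FBS) received compound, then TGF-beta at 500 pg/mL final, and were incubated 18 hours at 37 degrees C. Viability was read by CellTiter-Glo luminescence. Media-only wells were set as complete cell-killing and DMSO as no toxicity.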
TGFb inhibitor = blocks TGF-b signaling; HepG2 CAGA-GFP TGF-b/SMAD3 reporter, GFP fluorescence, 18 h; TGF-beta stimulated, 500 pg/mL final; Potency, µM (series often up to 46.1 µM), actives largely listed as inhibitors; 410,000 compounds, 1.2% hits; AID 588855; further: nearly all actives have a fitted effect of over 65% in size
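HEPG2 CAGA-GFP, 1000 cells/well; 2 h settle, 37 C; cpd via pin tool; TGF-b 500 pg/mL final; 18 h, 37 C; GFP imaging ex488/em500-530; %Activity normalised to -TGF-b and +DMSO controls; CRC fit, curve class.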
ATXN viability = cell viability loss in ATXN counter-screen. 400,000 compounds, 0.49% hits. S2 cells (HEK-293 line with an ATXN2-luciferase reporter) viability, CellTiter-Fluor protease fluorescence, 24 h. Potency, µM (highest dose often 56.7 µM), actives largely listed as cytotoxic; further: nearly all actives have a fitted effect of over 40% in size
TDP1 cell CPT = DT40-hTDP1 cell growth loss with CPT; Potency, µM (doses to about 46.2 µM), actives largely listed as inhibitors; 420,000 compounds, 12% hits; AID 686979; chicken DT40 Tdp1-/-;hTDP1 cells + 20 nM CPT, ATP luminescence, 48 h; further: nearly all actives have a fitted effect of over 55% in size
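Chicken DT40 Tdp1-/- cells complemented with human TDP1, 400 cells/well, exposed to compounds plus 20 nM camptothecin for at least 48 h at 37 C; viability read as ATP content by CellTiter-Glo luminescence.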
DT40 TDP1 no CPT = qHTS for Inhibitors of human tyrosyl-DNA phosphodiesterase 1 (TDP1): qHTS in cells in absence of CPT | Potency, µM (doses to about 46.2 µM), most hits filed as inhibitors | DT40 Tdp1-/- hTDP1 cells, no CPT, ATP luminescence, 48 h | 420,000 compounds, 15% hits; further: nearly all actives have a fitted effect of over 55% in size
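Camptothecin absent (DMSO only). Human TDP1-complemented DT40 knockout cells, 400 cells/well, 37 °C for minimum 48 hr; ATP measured via CellTiter-Glo, 30 min dark incubation, luminescence.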
ATXN2 expr inh = reduces ATXN2 reporter expression in HEK-293 cells; HEK-293 ATXN2-luciferase reporter, luminescence, 24 h; Potency, µM (series often up to 57 µM), most hits filed as inhibitors; 360,000 compounds, 0.72% hits; AID 1745845; further: nearly all actives have a fitted effect of over 55% in size
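ATXN2-luciferase reporter cells (luciferase flanked by upstream and downstream ATXN2 gene portions) were treated 24 h at 37 °C with compounds at up to 57 uM. SteadyGlo luminescence gave expression; GF-AFC fluorescence gave viability.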
Numbers stand for hits; n = inactive; u = inconclusive; x = not tested or not shown; [ ] = remark or other dose. An excerpt weighted towards active compounds, which were near 17% of everything screened. The call rests on the fitted dose curve; in most records, active means well fitted curve in the direction sought with a large enough effect; inconclusive means small, poorly fitted or top-dose-only effect, or another doubt; inactive means no such curve, though single readings can be large; an effect the other way counts as inactive or inconclusive.

SMILES	HepG2 viability	TGFb inhibitor	ATXN viability	TDP1 cell CPT	DT40 TDP1 no CPT	ATXN2 expr inh
O=C(Nc1ccc(N2CCN(C(=O)c3ccco3)CC2)cc1)c1ccccc1	n	n	u	n	n	n
Cc1c(Br)c([N+](=O)[O-])nn1CC(=O)NCCc1ccc(Cl)cc1	n	n	n	n	n	x
Cc1ccc(N2CCN(S(=O)(=O)c3ccc4[nH]c5c(c4c3)CCCCC5)CC2)c(C)c1	n	u	n	x	x	n
O=c1[nH]c(=O)n(-c2ccccc2)c2c1C(C(F)(F)F)(C(F)(F)F)N=C(C1CCCCC1)N2	n	n	n	u	23µM	u
CCN1C(=O)[C@H]2[C@@H](c3ccc(-c4ccc(F)cc4)c(OC)c3)N[C@@](Cc3ccccc3)(C(=O)OC)[C@H]2C1=O	n	n	n	n	n	n
COc1ccc(OC)c(CN2CCN(C(=O)c3cccc(S(=O)(=O)N(C)c4ccccc4)c3)CC2)c1	n	u	n	18µM	13µM	x
C=CC[C@H](CC(=O)N(CCO)Cc1ccccc1)C(=O)N[C@H](COC(=O)[C@@H](CC=C)Cc1ccc(F)cc1)Cc1ccccc1	n	u	x	21µM	21µM	u
CCCCN(C)C(=O)c1nc2ccccn2c1CN1CCN(C/C=C/c2ccccc2)CC1	n	u	n	u	26µM	n[11.3 µM]
COc1ccc(C(=O)C2CCCN(C/C=C/c3ccccc3OC)C2)c(OC)c1 (configuration not stated)	n	u	u	21µM	2.6µM	u
Cc1ccc(-c2nnc(N(C)C(=O)c3ccccn3)s2)cn1	n	n	n	n	n	n
NC(CCc1ccccc1)c1csc(Nc2ccccn2)n1 (configuration not stated)	n	u	u	u	u	u
COc1cc(C)ccc1OCc1cc(C(=O)N2CCC(c3ccc(F)cc3)C2)no1 (configuration not stated)	n	n	n	u	2.31µM	x
CCN(Cc1ccccc1)C(=O)C1CCC(CNS(=O)(=O)c2ccc3c(c2)CCCC(=O)N3)CC1 (configuration not stated)	n	u	n	u	16.4µM	n
CC(C)(C)CNC(=O)[C@]1(C)CCC[C@@]2(C)C3CC[C@@]4(C)C[C@]3(CCC21)CC4=O (some centres not stated)	n	n	u	u	23µM	n
COCC1CCN(C(=O)c2cc(COc3ccc(-n4cncn4)cc3)on2)C1 (configuration not stated)	n	n	u	n	n	n
COCC(=O)N1C[C@H](C)[C@H](OC)CN(C)C(=O)c2cc(NC(=O)Nc3cccc(F)c3)ccc2OC[C@@H]1C	x	x	x	12µM	10µM	x
CCn1c(-c2cccc(OC)c2)nc2cc(NC(C)=O)cc(C(=O)N(C)CC3COCCO3)c21 (configuration not stated)	x	x	n	n	n	x
CCOCCc1nn2c(=O)cc(COC(=O)c3ccc4c(c3)OCO4)nc2s1	n	n	n	u	u	n
COc1ccc(N(CC(=O)N2CCN(c3ccc(F)cc3)CC2)S(=O)(=O)c2c(C)noc2C)cc1	n	n	n	25.9µM	u	n
Cc1ccccc1Cn1c(CN2CCN(c3cc(Cl)ccc3C)CC2)nc2c1c(=O)[nH]c(=O)n2C	n	n	x	u	13µM	x
CCCc1c(C(=O)N/N=C/c2cccc(OCc3ccc(F)cc3)c2)nnn1-c1nonc1N	n	n	n	n	n	n
Cc1nc(-c2ccccc2)sc1-c1ccc(SCC(=O)Nc2ccc(F)cc2F)nn1	n	n	x	n	u	x
COc1ccc(-c2cn3c(n2)sc2cc(C(=O)Nc4cccc(OC)c4)ccc23)cc1	n	u	x	u	u	x
C[C@@]1(c2cc(-c3cncnc3)c(F)cc2F)CCSC(N)=N1	x	x	x	x	x	n
O=C(NCc1ccccc1)c1cc(-c2ccncc2)nc2ccccc12	n	n	n	u	u	n
SMILES	HepG2 viability	TGFb inhibitor	ATXN viability	TDP1 cell CPT	DT40 TDP1 no CPT	ATXN2 expr inh
CCOc1ccc(Nc2ccnc3cc(Cl)ccc23)cc1	n	n	n	u	u	n
CC(C)COc1ccc(C(=O)Nc2scc(-c3ccc(Cl)cc3Cl)c2C(N)=O)cc1	n	n	n	16µM	9.2µM	n
COc1ccc(OC)c(/C=N/NC(=O)c2cc3c(OC)cccc3[nH]2)c1	n	n	n	n	u	n
CCSc1ccc([C@@H]2[C@H]3C(=O)N(CC)C(=O)[C@H]3[C@]3(C(=O)OC)CCCCN23)cc1OC	n	u	n	u	16µM	n
COc1ccc(S(=O)(=O)NC2CC(C)(C)NC(C)(C)C2)cc1C(C)C	n	n	n	u	u	n
Cc1cc(C)c(C#N)c(N2CCN(Cc3ccc4c(c3)OCO4)CC2)n1	n	n	n	u	u	n
Cc1csc(N=Cc2ccc([N+](=O)[O-])o2)n1	n	n	n	14.6µM	10.3µM	x
CCOc1ccc(-n2cc(C(=O)Nc3ccccc3OCC)c3cc(OC)c(OC)cc3c2=O)cc1	n	n	n	u	u	n
CCOCCCNC(=S)N1CCN(Cc2ccco2)CC1	n	n	n	n	n	n
Cc1cccc(CS(=O)(=O)c2nnc([C@H](Cc3ccccc3)NC(=O)OC(C)(C)C)o2)c1	n	u	8.9µM	1.3µM	1.5µM	7.9µM
Cc1nn(C(C)C(=O)NCc2ccccc2F)c(=O)c2nn(-c3ccccc3)c(C)c12 (configuration not stated)	n	n	n	n	n	n
O=S(=O)(c1ccc(N2CCN(c3ccc(F)cc3)CC2)cc1)N1CCCC1	n	n	n	n	n	n
Fc1ccc(NC(=S)Nc2cccnc2)cc1Cl	n	n	n	u	23µM	x
Cc1cc(C)cc(-n2ncc3c2CCCC3NC(=O)c2cc(C)oc2C)c1 (configuration not stated)	n	n	u	u	23.1µM	n
CC(=O)/C=C1/C(=O)Nc2ccccc21	n	u	u	6.5µM	3.7µM	u
CCOc1ccc(S(=O)(=O)Nc2cccc(Cl)c2)cc1	n	n	n	23.1µM	u	n
CC(=O)Nc1ccc(NC(=O)C2(C)Cc3c(-c4ccc5c(c4)OCO5)ccnc3O2)cc1 (configuration not stated)	n	n	u	n	n	n
Cc1ccccc1-c1cc(C(=O)NCc2ccco2)n(CC2CC(c3cccnc3)=NO2)n1 (configuration not stated)	n	n	n	18.4µM	20.6µM	n
C/C=C/c1ccc(OCCN2CCc3ccccc3C2)c(OC)c1	n	n	n	u	u	n
Cc1cc(C(=O)CSc2nnc(-c3ccc(F)cc3)o2)c(C)n1CC1CCCO1 (configuration not stated)	n	n	n	u	20.6µM	n
COc1ccccc1N=c1scc(-c2ccc3c(c2)NC(=O)CO3)n1CC1CCCO1 (configuration not stated)	n	n	n	n	18.4µM	u
Cc1noc(C)c1-c1ccc2ncnc(N(C)Cc3ccco3)c2c1	x	x	x	u	11.6µM	x
